The source of these data is the supplement of paper PMC7530171.

“And” between values parts separate entries of the source, which are not always exact repeats. Identical values can stand only once. Counter-ions that a name gives are not always drawn. ± gives the standard deviation.

This assay has as its system THP-1. In words: THP-1 cell loss relative to DMSO control; higher = more host cell loss (toxicity); extreme values may be limits of the assay. The conditions noted are these: 10 µM; 4 days; infection: M. tuberculosis H37Rv. Here is the method: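 OICR kinase inhibitor library screened in duplicate at 10 uM against M. tuberculosis-infected THP-1 macrophages, 4 days at 37 C. THP-1 cell loss (cytotoxicity or loss of adherence) was quantified from Hoechst-stained nuclei counts by high-content imaging and normalised to the 1% DMSO control; 100 = complete loss of host cells.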
`C[C@@H](Oc1cc(-c2cnn(C3CCNCC3)c2)cnc1N)c1c(Cl)ccc(F)c1Cl` gave a THP-1 cell loss of 33.8 ± 9.9%. In turn, `O=c1cc(-c2cccc3c2Sc2ccccc2S3)oc(N2CCOCC2)c1` showed a THP-1 cell loss of 26.6 ± 14%. Compound `CN1CCC(Nc2ncc3ncnc(Nc4ccc(F)c(Cl)c4)c3n2)CC1` [BIBX 1382 dihydrochloride] yielded a THP-1 cell loss of 17.8 ± 14%. In the case of `COc1ccc(-c2ccc3c(N4CCOCC4)nc(N4C[C@@H](C)O[C@@H](C)C4)nc3n2)cc1CO` it was 53.5 ± 18%; in that of `c1ccc(-c2[nH]ncc2-c2ccnc3ccccc23)nc1`, 0%. For the compound `COc1cc2ncnc(Nc3cccc(Cl)c3)c2cc1OC` [Tyrphostin AG 1478 mesylate], the THP-1 cell loss stood at 41.5 ± 9.7%. Turning to `N#CCc1ccc(Nc2nc(Nc3cc(C4CCC4)[nH]n3)c3ccccc3n2)cc1`, the THP-1 cell loss came to 100%. As to `Nc1nc(Nc2ccc(S(N)(=O)=O)cc2)nn1C(=O)c1c(F)cccc1F`, the THP-1 cell loss was found to be 100%. For the compound `Cn1cncc1[C@@](N)(c1ccc(Cl)cc1)c1ccc2c(c1)c(-c1cccc(Cl)c1)cc(=O)n2C` [Tipifarnib], the THP-1 cell loss was 29.6 ± 27%. Compound `CN(c1ncccc1CNc1nc(Nc2ccc3c(c2)CC(=O)N3)ncc1C(F)(F)F)S(C)(=O)=O` yielded a THP-1 cell loss of 100%. In the case of `Cc1ncc(-c2ccnc(Nc3ccc(S(C)(=O)=O)cc3)n2)n1C(C)C`, the THP-1 cell loss was found to be 100%. On to `O=C(Nc1cc(C(F)(F)F)cc(C(F)(F)F)c1)c1cc(Cl)ccc1O`, for which the THP-1 cell loss was 53 ± 46%. Regarding `CN(C)Cc1cccc(N=C(c2ccccc2)c2c(O)[nH]c3cc(C(=O)N(C)C)ccc23)c1`, the THP-1 cell loss worked out at 23.9 ± 0.5%. Consider `Cc1cc(Nc2cc(C)c(C#N)c(NC(C)CCCC(C)(C)O)n2)n[nH]1` (stereo not given) [TC-A 2317 hydrochloride], for which the THP-1 cell loss worked out at 19.1 ± 1%.

Compound `CCOc1cc(N2CCC(O)CC2)ccc1Nc1ncc2c(n1)N(C)c1ccccc1C(=O)N2C` had a THP-1 cell loss of 100%. `O=S(=O)(c1cccc2c(Cl)cccc12)N1CCCNCC1` [ML 9 hydrochloride] yielded a THP-1 cell loss of 31.1 ± 21%. `NC(=O)c1ccc(N(C(N)=O)c2c(F)cccc2F)nc1-c1ccc(F)cc1F` yielded a THP-1 cell loss of 10.1 ± 4.9%.

With `Nc1nccc(-c2ccc3noc(-c4ccc(Cl)cc4)c3c2)n1` [PIM 1 Inhibitor 2], the THP-1 cell loss turned out to be 9.99 ± 7.3%. As for `Fc1ccc(-c2nc3n(c2-c2ccncc2)CCS3)cc1`, the THP-1 cell loss was 7.21% and 5.2%. As for `CN(C)CCOc1cc(-c2cn[nH]c2)ccc1NC(=O)C1COc2ccccc2O1` (stereo not given), the THP-1 cell loss came out at 0%.

For the compound `Cc1[nH]c(/C=C2\C(=O)Nc3ccc(S(=O)(=O)Cc4c(Cl)cccc4Cl)cc32)c(C)c1C(=O)N1CCC[C@@H]1CN1CCCC1`, the THP-1 cell loss is 19.1 ± 12%. With `O=C(Nc1cccc(Cl)c1)Nc1ncc(CCNc2ncnc3ccsc23)s1` the figure was 80.2 ± 4.3%. `N#C/C(=C\c1ccc(O)c(O)c1)C(=O)NCc1ccccc1` came in with a THP-1 cell loss of 0.71 ± 1%. The compound `CCCCCCCC(=O)OCCOC(=O)CCCCCCC` [Dioctanoylglycol] displayed a THP-1 cell loss of 4.61 ± 6.5%. `Cc1cnc(-c2cnc(NCCNc3ccc(C#N)cn3)nc2-c2ccc(Cl)cc2Cl)[nH]1` returned a THP-1 cell loss of 13.7 ± 5%. Consider `CC(C)[C@H](CO)Nc1nc(Nc2cccc(Cl)c2)c2ncn(C(C)C)c2n1` [Purvalanol A], for which the THP-1 cell loss is 100%. `Cc1cccc(-c2nn(C(=S)Nc3ccccc3)cc2-c2ccnc3ccccc23)n1`: the THP-1 cell loss was found to be 2.37 ± 3.4%. With `Nc1nc(Nc2ccc(S(N)(=O)=O)cc2)nn1C(=S)Nc1c(F)cccc1F` [Cdk1/2 Inhibitor III] the figure was 5.81 ± 8.1%. In the case of `COc1cc2c(Nc3ccc(NC(=O)c4ccccc4)cc3)ncnc2cc1OCCCN1CCOCC1` it was 27.2 ± 1.4%; in that of `CC(C)c1cnn2c(NCc3ccccc3)cc(NCCCCCCN)nc12` [BS-181 hydrochloride], 90.8 ± 13%; in that of `CCOc1cc2ncc(C#N)c(Nc3ccc(OCc4ccccn4)c(Cl)c3)c2cc1NC(=O)/C=C/CN(C)C` [Neratinib], 55.4 ± 63%. Compound `CCCCCCCCCCCCCCCCn1cc[n+](Cc2ccccc2)c1C` displayed a THP-1 cell loss of 100%. `C[C@@H]1CCN(C(=O)CC#N)C[C@@H]1N(C)c1ncnc2[nH]ccc12` registered a THP-1 cell loss of 9.64 ± 8.9%. `Cc1nc(Nc2ncc(C(=O)Nc3c(C)cccc3Cl)s2)cc(N2CCN(CCO)CC2)n1` [Dasatinib] returned a THP-1 cell loss of 34.7 ± 4.4%. The compound `CC[C@@H]1C(=O)N(C)c2cnc(Nc3ccc(C(=O)NC4CCN(C)CC4)cc3OC)nc2N1C1CCCC1` had a THP-1 cell loss of 100%.

`CC(C)N(CCC(=O)c1ccc2ccccc2c1)Cc1ccccc1`: the THP-1 cell loss worked out at 3.99 ± 5.6%. In the case of `Cc1c[nH]c(/C=C2\C(=O)Nc3ccccc32)c1CCC(=O)O`, the THP-1 cell loss amounted to 10.8 ± 15%.

`COc1cccc(-c2cc(=O)c3ccccc3o2)c1N` showed a THP-1 cell loss of 26.7 ± 35%. The compound `O=c1cc(N2CCOCC2)oc2c1ccc1ccccc12` showed a THP-1 cell loss of 24.4 ± 6.4%. In the case of `CN(C)c1ccc(/C=C2/C(=O)Nc3ccccc32)cc1`, the THP-1 cell loss is 20.5 ± 18%.
